D2 antagonist = D2 dopamine receptor (human) antagonism; inhibition, % at 10 µM; AID 485344; P14416; HEK293 TREx D2 cells, calcium flux, dopamine EC80; 340,000 compounds, 2% hits; in the data active = inhibition above about 30%; inactive = below that, where a call was filed; also: 0% is about no effect
Target sequence (P14416 whole entry, looked up): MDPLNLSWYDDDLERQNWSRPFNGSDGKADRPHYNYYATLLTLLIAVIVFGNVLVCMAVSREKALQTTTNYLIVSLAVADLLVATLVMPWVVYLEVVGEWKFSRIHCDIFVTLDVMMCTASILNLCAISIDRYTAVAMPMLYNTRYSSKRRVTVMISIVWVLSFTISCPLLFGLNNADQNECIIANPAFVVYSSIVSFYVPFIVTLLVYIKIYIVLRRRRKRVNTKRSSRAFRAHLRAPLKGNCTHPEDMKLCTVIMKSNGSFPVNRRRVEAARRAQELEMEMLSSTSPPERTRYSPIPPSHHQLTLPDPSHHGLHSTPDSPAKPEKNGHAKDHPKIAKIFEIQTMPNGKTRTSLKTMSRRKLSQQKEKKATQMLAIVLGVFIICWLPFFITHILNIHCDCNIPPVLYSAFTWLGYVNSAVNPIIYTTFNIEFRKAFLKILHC
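In this primary screen, negative modulation is detected by tracking calcium flux after an EC80 dopamine challenge in inducible HEK293 T-REx D2 cells preexposed to test compound for 180 s.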
D2 ag-1 = human D2 receptor agonism in beta-arrestin assay; AID 624465; DiscoveRx PathHunter D2 beta-arrestin, luminescence, 90 min; 100% = 57 uM dopamine signal; 360,000 compounds, 0.084% hits; activation, % (no concentration beside the values); P14416; in the data active = activation above about 40%; inconclusive = between about 15% and that limit
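DiscoveRx PathHunter D2 beta-arrestin cells (2,100/well) attached overnight, then compound-stimulated 90 min at 37 C in HBSS/10 mM HEPES/0.1% Tween-20 buffer; beta-galactosidase complementation read by luminescence after 1 h at ambient temperature. Dopamine 57 uM final (EC100) as control.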
D2 ag-2 = D2 dopamine receptor (human) agonism; AID 485358; activation, % at 2 µM; HEK293 T-REx D2 cells, calcium flux agonist mode; P14416; 340,000 compounds, 0.53% hits;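 active = activation over 3 SD above normal in the single-dose calcium agonist read, cut at about 30% in these data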; also: 0% is about no effect
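HEK293 Trex D2 cells, tetracycline-induced, o/n 30 C 5% CO2; no-wash Ca dye, RT 30–90 min; 10-cycle baseline, 23 nl cpd added, kinetic Ca read 180 s; agonist hits = positive Ca response.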
D2 PAM-1 = human D2 receptor positive allosteric modulation; 360,000 compounds, 0.23% hits; P14416; potentiation, % (concentration not given with the values); DiscoveRx D2 beta-arrestin cells, luminescence, 90 min; 100% = 57 uM dopamine signal; AID 624464; in the data active = potentiation above about 50%; inconclusive = mostly about 30% to 49%
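PathHunter beta-arrestin assay in DiscoveRx D2 cells. Compounds were added with an EC20 of dopamine (50 nM final) for 90 min at 37 deg C. Luminescence was read 1 h after detection reagent, with 57 uM dopamine as the EC100 control.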
D2 PAM-2 = positively modulates the human D2 dopamine receptor allosterically; P14416; HEK293 T-REx D2, calcium flux, EC20 dopamine potentiation; potentiation, % at 10 µM; 340,000 compounds, 0.34% hits; AID 485347;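 active = potentiation over 3 SD above the plate norm, cut at about 30% in these data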; also: 0% is about no effect
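Potentiation of an EC20 dopamine calcium response measured kinetically over 180 s, after a preceding 180 s compound-only read flagging agonists. Cells: inducible Hek293 Trex D2 line, 4000/well, cultured overnight at 30 C before dye loading.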
Active calls of the source: *; ? = inconclusive; . = no result given. The list is not random: actives were taken first. Their share in the collection is about 2.4%.

SMILES	D2 antagonist	D2 ag-1	D2 ag-2	D2 PAM-1	D2 PAM-2
CCN(CC)S(=O)(=O)c1ccc(C(=O)OCCN2C(=O)c3cccc4c(N5CCOCC5)ccc(c34)C2=O)cc1	6	-5	4	-3	5
CCC(Oc1ccccc1)C(=O)NC1C(=O)N2C1SC(C)(C)C2C(=O)O (stereo unspecified)	-1	4	0	4	5
CC(=O)N1N=C(c2ccc(C)cc2)OC1c1ccc(C(C)C)cc1 (stereo unspecified)	-2	4	0	-9	3
Cc1cc(C)nc(SCCCNCc2ccc(Br)cc2)n1	59*	-2	1	-8	-29
CCN1/C(=C/C=C/c2sc3ccccc3[n+]2CC)Sc2ccccc21	.	-7	.	-23	.
O=C(c1cccc([N+](=O)[O-])c1)N1CCN(C/C=C/c2ccccc2)CC1	29	-1	0	-18	-14
Cn1c(CCN2CCCC2)nc2cc(NS(=O)(=O)c3ccc(Cl)cc3)ccc21	3	1	0	-28	-6
Cc1ccc(C(=O)NCc2ccccc2F)cc1S(=O)(=O)N1CCCC1	-30	2	1	-10	12
Cc1ccccc1-c1nc(CS(=O)(=O)CC(=O)NCc2cccc(Cl)c2)c(C)o1	.	.	0	.	4
COc1ccc(C(=O)N[C@H](C(=O)OCn2nnc3ccccc3c2=O)C(C)C)cc1	-14	-3	0	-4	3
O=C(CSC1=NCCN1)Nc1cccc([N+](=O)[O-])c1	49*	-4	0	-22	-22
CCCN1CCc2c(sc(NC(=O)c3ccc(S(=O)(=O)N(C)c4ccccc4)cc3)c2C(N)=O)C1	-4	-7	78*	-12	0
CCC(C(=O)NCCc1ccc(OC)c(OC)c1)n1nc(C)n2c(cc3occc32)c1=O (stereo unspecified)	33*	-2	0	1	-5
Cc1sc(NC(=S)NC(=O)c2ccco2)c(C(N)=O)c1C	-6	-3	0	-3	4
O=C1CCCCCC1C1(O)C(=O)Nc2ccccc21 (stereo unspecified)	-4	2	1	-4	42*
Cc1ccc(NC(=O)CCC(=O)N2Cc3ccccc3Oc3ncccc32)cc1	.	.	1	.	-8
CCOC(=O)CC1C(=O)NCCN1c1nc2ccc(C)cn2c(=O)c1/C=C1\SC(=S)N(C(C)CC)C1=O (stereo unspecified)	32*	.	73*	.	-6
COc1ccc(C(C(=O)NC2CCCCC2)N(C(=O)CCl)c2ccc(C)cc2)cc1 (stereo unspecified)	-5	-8	3	15	2
COc1cccc(NC(=O)Cn2c(CCC(=O)O)ccc2-c2ccccc2)c1	4	-4	1	-6	34*
O=C(NCCC1=CCCCC1)c1ccc2c(=O)n3nc(Nc4ccccc4)sc3nc2c1	.	.	0	.	7
C=CCNC(=S)Nc1sc2c(c1C(=O)OCC)CCN(C(=O)OCC)C2	-13	-1	0	-17	40*
CCC(C)[C@H](NC(=O)N1CCn2c1nc1ccccc12)C(=O)NCc1ccccc1 (stereo partly specified)	-1	-4	0	-5	32*
Cc1ccc(NC(=O)Cn2c(=O)n(CCC(=O)NCc3ccccc3Cl)c(=O)c3ccccc32)cc1	.	.	0	.	14
COc1ccc(C(CCN2CCN(c3ccccc3)CC2)c2c(O)cc(OC)cc2OC)cc1 (stereo unspecified)	80*	0	1	-26	-29
CCOc1ccc(-c2cc(NC(=O)Nc3ccccc3Cl)c(C(=O)OC)s2)cc1	.	.	.	.	2
SMILES	D2 antagonist	D2 ag-1	D2 ag-2	D2 PAM-1	D2 PAM-2
COc1ccc(Nc2ncc3c(n2)CC(c2ccc(C)cc2)CC3=O)cc1 (stereo unspecified)	36*	1	0	1	21
O=C(Cc1ccc(F)cc1)NCCS(=O)(=O)N1CCN(c2ccccc2)CC1	46*	?	10	-6	-6
CC(=O)c1ccc(NC(=O)c2nn(C)c3c2COc2ccccc2-3)cc1	.	.	1	.	5
Cc1ccc(NC(=O)C(Cc2ccccc2)n2cccc2)cc1C (stereo unspecified)	.	.	.	.	-22
O=C(Cn1c(=O)oc2cc(S(=O)(=O)N3CCCCC3)ccc21)Nc1cccc(Cl)c1	.	.	0	.	-16
CC1CCN(C(=O)c2cc(-c3ccc4c(c3)OCO4)on2)CC1	-16	0	-2	-5	36*
CCC1Sc2ccccc2N(CC(=O)NCc2ccc(C)cc2)C1=O (stereo unspecified)	.	.	0	.	-15
COc1cc(C(=O)Nc2nc(C)c(Cc3ccc4c(c3)OCO4)s2)cc(OC)c1OC	40*	-3	0	-6	-11
CCOc1ccc(Cn2c3ccc(OC)cc3c3nc4ccccc4nc32)cc1	5	1	2	9	3
CC1CCN(CCOCCOc2ccc(Cl)cc2Br)CC1	69*	-2	0	-31	-21
COc1ccc(Cn2c(=O)c3cccnc3n(CC(=O)Nc3c(C)cc(C)cc3C)c2=O)cc1	.	.	0	.	-6
CC(=O)N1CCc2c(sc3c2c(=O)n(-c2ccccc2Cl)c(=O)n3C)C1	.	.	1	.	-7
O=c1cc(CN2CCN(C/C=C/c3ccccc3)CC2)c2cc(O)ccc2o1	83*	1	1	-27	-22
Cc1[nH]c2ccccc2c1C1(O)C(=O)N(Cc2ccccc2)c2ccc(Cl)cc21 (stereo unspecified)	.	.	0	.	1
Cc1ccc(C(=O)Nc2ccccn2)cc1S(=O)(=O)N1CCOCC1	35*	2	0	-12	0
Cc1cccc(C)c1OCC(O)Cn1c2ccccc2c2ccccc21 (stereo unspecified)	-20	-1	-1	6	-5
CC1CCN(S(=O)(=O)c2ccc(S(=O)(=O)NCc3ccccc3)cc2)CC1	31*	4	1	14	-5
CCOc1ccc(CNC(=O)c2oc3c(c2C)-c2nn(Cc4cccc(Cl)c4)cc2CC3)cc1	.	.	1	.	-5
CCS(=O)(=O)N1CCc2cc(C(=O)NC(C)c3ccccc3)ccc21 (stereo unspecified)	.	.	.	.	-19
COc1cccc(C(=O)Nc2nnc(S(=O)(=O)N3CCCc4ccccc43)s2)c1	.	.	-1	.	-3
CCOC(=O)N1CCN(Cc2nc3cc([N+](=O)[O-])ccc3n2CC)CC1	37*	2	-1	3	-7
CCN(CC)CCNC(=O)c1sc2nc(C)cc(C)c2c1-n1cccc1	.	.	0	.	-3
Cc1ccc(NC(=O)c2cc(=O)n(Cc3ccccc3)c(=O)[nH]2)cc1C	34*	3	.	-5	9
O=C(Nc1ccsc1C(=O)NC1CCCCC1)c1ccccc1	31*	0	-1	-12	2
COc1cc(O)c2c(c1)OC(C)(C)CC2=O	4	-2	1	-5	.
FC(F)(F)c1ccccc1NC(=S)N1CCCC1	8	-3	0	-4	-1
CCCN1CCN(CCCNC(=O)c2cc3c(=O)oc4ccc(C)cc4c3s2)CC1	5	-2	0	-11	34*
CCc1cccc(CC)c1NC(=O)/C(C#N)=C/c1ccccc1C(F)(F)F	-2	10	-1	96*	-20
CCC(C)Nc1nc2c(c(=O)n(C)c(=O)n2C)n1Cc1cccc(C)c1 (stereo unspecified)	15	-1	-2	10	-7
Cc1nc2n(c(=O)c1CCN1CCC(c3noc4cc(F)ccc34)CC1)CCCC2	86*	.	.	.	.

Assay outcomes from PubChem.
